Most compounds without a hit are left out; they make up all but 2.4% or so of the library.
D2 PAM-1: positive allosteric modulators of human D2 dopamine receptor. potentiation, % (test concentration not listed). DiscoveRx D2 beta-arrestin cells, luminescence, 90 min; 100% = 57 uM dopamine signal. P14416. hit rate 0.23% among 360,000; in the data active = potentiation above about 50%
Target sequence (P14416 whole entry, looked up): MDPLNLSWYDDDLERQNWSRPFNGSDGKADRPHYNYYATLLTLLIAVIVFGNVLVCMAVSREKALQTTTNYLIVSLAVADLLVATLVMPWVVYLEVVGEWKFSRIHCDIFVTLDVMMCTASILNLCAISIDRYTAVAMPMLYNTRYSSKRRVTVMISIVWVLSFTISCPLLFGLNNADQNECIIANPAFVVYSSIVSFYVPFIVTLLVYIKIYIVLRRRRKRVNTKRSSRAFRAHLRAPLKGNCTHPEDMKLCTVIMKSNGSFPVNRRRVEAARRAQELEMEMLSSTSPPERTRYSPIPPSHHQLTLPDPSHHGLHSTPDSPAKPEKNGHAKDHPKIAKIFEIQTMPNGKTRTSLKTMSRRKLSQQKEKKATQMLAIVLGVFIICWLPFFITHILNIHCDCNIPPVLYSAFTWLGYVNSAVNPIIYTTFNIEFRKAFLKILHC
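D2 cells co-treated with compound plus 50 nM dopamine (EC20) for 90 min at 37 deg C to detect potentiation. Beta-arrestin recruitment was read as enzyme-fragment luminescence after 1 h at ambient temperature. Full response was set by 57 uM dopamine.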
D2 PAM-2: positively modulates the human D2 dopamine receptor allosterically; P14416; HEK293 T-REx D2, calcium flux, EC20 dopamine potentiation; potentiation, % at 10 µM; hit rate 0.34% among 340,000;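 active = potentiation over 3 SD above the plate norm, cut at about 30% in these data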; also: 0% is about no effect
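Tetracycline-induced HEK293 T-REx cells force-coupled to calcium signalling expressed D2; compounds were pin-added after a 10 s baseline, read kinetically 180 s, then an EC20 dopamine challenge followed with a further 180 s calcium read.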
D2 ag-1: agonists of human D2 dopamine receptor; activation, % at 2 µM; P14416; hit rate 0.53% among 340,000; HEK293 T-REx D2 cells, calcium flux agonist mode; AID 485358;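 active = activation over 3 SD above normal in the single-dose calcium agonist read, cut at about 30% in these data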; also: 0% is about no effect
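In this primary screen, compounds producing a positive calcium signal within 180 s of addition to tetracycline-induced, force-coupled HEK293 Trex D2 cells are flagged; cells are dye-loaded with a no-wash calcium kit beforehand.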
D2 antagonist: D2 dopamine receptor (human) antagonism; hit rate 2% among 340,000; HEK293 TREx D2 cells, calcium flux, dopamine EC80; AID 485344; P14416; inhibition, % at 10 µM; in the data active = inhibition above about 30%; inactive = below that, where a call was filed; also: 0% is about no effect
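Dopamine at EC80 is the agonist stimulus; test compounds precede it by 180 s. Calcium flux read kinetically in a force-coupled, inducible HEK293 T-REx D2 cell line.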
D2 ag-2: activates the human D2 dopamine receptor; activation, % (no concentration beside the values); P14416; AID 624465; hit rate 0.084% among 360,000; DiscoveRx PathHunter D2 beta-arrestin, luminescence, 90 min; 100% = 57 uM dopamine signal; in the data active = activation above about 40%
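DiscoveRx PathHunter D2 beta-arrestin cells (2,100/well) attached overnight, then compound-stimulated 90 min at 37 C in HBSS/10 mM HEPES/0.1% Tween-20 buffer; beta-galactosidase complementation read by luminescence after 1 h at ambient temperature. Dopamine 57 uM final (EC100) as control.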
Active calls of the source: *.

What do the screens show for `COc1ccccc1/C=C/CN1CCCC(CO)(CCc2ccccc2)C1` (configuration not stated)?
D2 PAM-1: -23; D2 PAM-2: -19; D2 ag-1: 0; D2 antagonist: 71*; D2 ag-2: 4

What do the screens show for `Cc1cc(C)c(/C=C/c2onc(C)c2S(=O)(=O)N2CCC(C(=O)N3CCN(c4ccc(Cl)cc4)CC3)CC2)c(C)c1`?
D2 PAM-2: 15; D2 ag-1: 1

How did CO/N=C(/CS(=O)(=O)Cc1ccccc1Cl)c1ccc(Cl)cc1Cl do in these assays?
D2 PAM-1: -16; D2 PAM-2: -7; D2 ag-1: 2; D2 antagonist: 43*; D2 ag-2: -5

Results for CC1CCN(C(=O)CSc2nc3ccccc3nc2Cc2ccccc2)CC1 ?
D2 PAM-2: 6; D2 ag-1: -1

What do the screens show for `COc1ccc(NC(=O)CC2SC(N3CCOCC3)=NC2=O)cc1OC` (configuration not stated)?
D2 PAM-1: -3; D2 PAM-2: -22; D2 ag-1: 1; D2 antagonist: 73*; D2 ag-2: 2

How did COc1ccc(CNC(=O)CN(C(=O)c2snc(C(N)=O)c2N)c2ccc(F)cc2)cc1 do in these assays?
D2 PAM-1: -5; D2 PAM-2: 15; D2 ag-1: 0; D2 antagonist: -19; D2 ag-2: -2

How did Cc1cc(C)nc(NN2C(=O)/C(=C/c3ccc(O)cc3)SC2=S)n1 do in these assays?
D2 PAM-1: -18; D2 PAM-2: 8; D2 ag-1: 9; D2 antagonist: 45*; D2 ag-2: -7

Results for Cc1ccc(NC(=O)Cn2ccn(-c3ccc(F)c(F)c3)c(=O)c2=O)cc1C ?
D2 PAM-2: -2; D2 ag-1: 0

Results for CCOc1ccccc1CNCc1c(C(=O)O)c(C)n(Cc2ccc(Cl)cc2)c1C ?
D2 PAM-2: -6; D2 ag-1: 0

Results for O=C(OCCN1C(=O)c2cccc3c(N4CCOCC4)ccc(c23)C1=O)c1cccc(Cl)c1 ?
D2 PAM-1: -29; D2 PAM-2: -18; D2 ag-1: 74*; D2 antagonist: 35*; D2 ag-2: 2

What do the screens show for `O=C(COC(=O)c1ccc(Br)o1)c1ccc(S(=O)(=O)N2CCCCC2)cc1`?
D2 PAM-1: -57; D2 PAM-2: -3; D2 ag-2: -15

Results for CCCCc1n(CC(=O)c2ccc(Cl)cc2)c2ccccc2[n+]1C ?
D2 PAM-1: -9; D2 PAM-2: 8; D2 ag-1: 1; D2 antagonist: 17; D2 ag-2: -2

What do the screens show for `COc1ccc(C(=O)C(CCCCC(CN(C)C)C(=O)c2ccc(OC)cc2)CN(C)C)cc1` (configuration not stated)?
D2 PAM-1: -35; D2 ag-2: -1

What do the screens show for `COc1cccc(N2CCN(Cc3ccsc3)CC2)c1`?
D2 PAM-1: -18; D2 PAM-2: -23; D2 ag-1: 18; D2 antagonist: 48*; D2 ag-2: 0

What do the screens show for `Cc1ccc(NC(=O)CCCN2C(=O)COc3ccc(C)cc32)c(C)c1`?
D2 PAM-2: 4; D2 ag-1: -1

What do the screens show for `CCOc1ccc(N(CC(=O)NC(C)CC)S(C)(=O)=O)cc1` (configuration not stated)?
D2 PAM-1: -21; D2 PAM-2: -3; D2 ag-1: 2; D2 antagonist: 38*; D2 ag-2: -3

How did Cc1ccc(SCC(=O)OCC(=O)N(CCC#N)c2ccccc2)cc1 do in these assays?
D2 PAM-1: 5; D2 PAM-2: 7; D2 ag-1: 0; D2 antagonist: 33*; D2 ag-2: -6

What do the screens show for `Nc1nc(NCCOCCO)nc(N2CCCCCC2)c1[N+](=O)[O-]`?
D2 PAM-1: -8; D2 PAM-2: -4; D2 ag-1: -1; D2 antagonist: 0; D2 ag-2: -1

What do the screens show for `O=C(CCC(=O)Nc1ccc(F)cc1)N/N=C/c1ccccc1O`?
D2 PAM-1: -20; D2 PAM-2: -7; D2 ag-1: 0; D2 antagonist: 34*; D2 ag-2: -2

How did O=C(NC1CCCC1)c1ccc2c(c1)N(Cc1ccccc1)CCS2 do in these assays?
D2 PAM-1: 3; D2 PAM-2: -4; D2 ag-1: 0; D2 antagonist: -6; D2 ag-2: 2
